Compound activity (PubChem)
In the library only some 3.3% were active in any assay of this set; here they are far more common.
Calb FLC = C. albicans growth modulation with fluconazole. C. albicans CaCi-2 (fluconazole-resistant clinical isolate) + fluconazole, Alamar Blue growth, 48 h. growth inhibition, % (concentration not given with the values). 300,000 compounds, 0.57% hits;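 active = growth inhibition above about 58% in most replicates, limit read from the data, passing the limit was not always enough; inconclusive = exactly half the replicates above a set limit; inactive = most replicates below a set limit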;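 note: all wells also contain fluconazole at 8 µg/ml as a sub-toxic cotreatment; 0% = median of DMSO wells and 100% = median of geldanamycin control wells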
PHOSPHO1 inh = PHOSPHO1 (human) inhibition | Q8TCT1 | inhibition, % at 13.3 µM | recombinant PHOSPHO1, absorbance phosphatase assay | 290,000 compounds, 1.1% hits; in the data active = inhibition above about 60%
Target sequence (Q8TCT1 whole entry, looked up): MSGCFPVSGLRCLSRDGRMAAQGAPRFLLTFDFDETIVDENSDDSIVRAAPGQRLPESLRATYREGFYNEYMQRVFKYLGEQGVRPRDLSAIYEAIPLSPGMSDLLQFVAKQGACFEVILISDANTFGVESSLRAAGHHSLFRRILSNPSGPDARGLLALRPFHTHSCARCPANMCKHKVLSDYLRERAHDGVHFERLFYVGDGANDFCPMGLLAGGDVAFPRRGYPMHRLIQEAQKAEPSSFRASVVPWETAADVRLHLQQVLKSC
Cardio protect = myocardial damage modulation in H9c2 cells; H9c2 cardiomyocytes, H2O2 injury protection, ATPLite, 2 h; protection from H2O2 cell death, % at 20 µM; 360,000 compounds, 0.63% hits;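 active = compounds giving at least 50% protection of heart cells from peroxide-induced death in the single-dose screen, raw or plate-pattern-corrected value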;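 note: 0% = DMSO wells with peroxide and 100% = DMSO wells without peroxide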
Efflux pump mplx = antifungal efflux pump inhibition, Nile Red retention; S. cerevisiae Candida pump triplex; inhibition, % at 10 µM; 330,000 compounds, 0.44% hits; AID 485275;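 active = plate passing quality check with inhibition over a set limit, or well fluorescence over plate mean plus 4 SD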;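 note: Nile Red retained in pooled yeast measured as flow cytometry median fluorescence; 0% = buffer negative control and 100% = Enniatin B positive control; higher means more Nile Red kept so more efflux inhibition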
KCC2 mod = KCC2 (human) Cl- transport modulation; AID 1456; KCC2 cells, thallium flux FluoZin-2 fluorescence; B-score of Tl+ flux slope (higher = more flux/activation; lower = inhibition) at 10 µM; 190,000 compounds, 2.2% hits; Q9H2X9;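 active = thallium flux slope and its plate-corrected score both differing from the plate sample mean at a set confidence after two filtering rounds, in either direction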;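 note: slope of fluorescence scaled to starting intensity during 10 to 20 s after thallium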
* marks the source's active call; other numbers are inactive results; u = inconclusive; x = no result given.

SMILES	Calb FLC	PHOSPHO1 inh	Cardio protect	Efflux pump mplx	KCC2 mod
CC(C)(CNc1ccc([N+](=O)[O-])cc1Cl)N1CCOCC1	15	6	-4	0	x
CC(C)(C)c1ccc(C(O)c2ncc(-c3cccc(F)c3)[nH]2)cc1 (configuration not stated)	x	x	-17	x	x
CC1CCc2c(sc(NS(=O)(=O)c3ccccc3)c2C(=O)OC(C)C)C1 (configuration not stated)	x	-10	6	0	10*
CCOC(=O)c1c(=O)n(O)c2ccc(C)cc2[n+]1[O-]	-1	68*	16	0	0.54
C=CCC1(Cl)C(=O)C(Cl)=C(N2CCN(C)CC2)C1(OC)OC (configuration not stated)	1	33	-3	0	0.8
Cc1ccc2nc3c(cc(C(=O)NC4CCS(=O)(=O)C4)n3Cc3ccccc3)c(=O)n2c1 (configuration not stated)	-20	62*	0	0	x
O=C(CCC(=O)Nc1ccccc1Cl)NNS(=O)(=O)c1ccc(Cl)cc1	111*	31	7	0	x
COc1ccc(/C=N/NC(=O)c2nn(-c3ccccc3)c(=O)c3c(N)scc23)cc1	34	3	9	0	0.12
Cc1sc2ncnc(SCc3ccc(C(=O)O)cc3)c2c1C	-4	-8	0	0	1.4
O=C(Cn1[nH]c(=O)c2ccccc2c1=O)N1CCN(S(=O)(=O)c2ccc(Cl)cc2)CC1	x	x	74*	0	x
COCCn1c(C)cc(C(=O)COC(=O)/C=C/c2c(C)nn(C3CCS(=O)(=O)C3)c2Cl)c1C (configuration not stated)	-3	x	8	0	x
CC(Nc1c([N+](=O)[O-])c(=O)oc2ccccc12)c1ccccc1 (configuration not stated)	-28	61*	-8	0	-4.1
CCOC(=O)C(Sc1nn(C)c(=S)s1)C(C)=O (configuration not stated)	-2	97*	-1	0	-3.7
CN(C)C(=O)CSc1cccc2cccnc12	-17	71*	34	0	8.1*
NS(=O)(=O)c1cccc(NC(=S)NCc2ccc3c(c2)OCO3)c1	116*	-10	-1	0	0.83
COC(=O)c1ccc(NC(=O)CS(=O)(=O)Cc2ccccc2)cc1	-2	-7	10	0	0.86
S=c1[nH]ncn1/N=C/c1ccc(Br)cc1	0	96*	10	0	-0.025
CC(C)CC1C(=O)N(Cc2cn(CCC3OCCCO3)nn2)CCS(=O)(=O)N1Cc1ccc(-c2cccc(N(C)C)c2)cc1 (configuration not stated)	x	x	1	x	x
S=C(NCc1ccc2c(c1)OCO2)NC1CCN(Cc2ccccc2)CC1	2	13	-1	0	x
CC(C)C1Cc2c(sc3[nH]c(=S)n(Cc4ccccc4)c(=O)c23)CO1 (configuration not stated)	5	23	10	0	19*
COc1ccc(N2CC(C(=O)NCc3n[nH]c(=O)c4ccccc34)CC2=O)cc1 (configuration not stated)	-13	x	65*	x	x
C#CCN(C[C@@H]1[C@@H](OC(=O)NCCCCCC)[C@@H](OC(=O)NCCCCCC)Cn2c(=O)n(CCCCCC)c(=O)n21)S(=O)(=O)c1ccc(C)cc1	x	x	10	x	x
CC1CCCN(Cc2nc3c(c(=O)n(C)c(=O)n3C)n2CCCc2ccccc2)C1 (configuration not stated)	-2	-3	55*	0	-0.23
CCCOc1ccc(C(=O)NNC(=S)NC(=O)c2ccccc2)cc1	71	-20	33	0	x
CC1(C)CC(N2CCCC2)=CC(=[N+]2CCCCCC2)C1	88*	-83	-7	0	0.54
SMILES	Calb FLC	PHOSPHO1 inh	Cardio protect	Efflux pump mplx	KCC2 mod
Cc1ccc(-n2c(-c3cccnc3)n[nH]c2=S)c(C)c1	40	60*	-6	0	x
Cc1ccc(Cc2cnc(NC(=O)c3ccco3)s2)cc1	u	12	-11	0	-1.4
COc1ccc(/C=C(\C#N)C(=O)NCc2ccccc2)cc1O	-7	30	7	0	x
Cc1ccc(C(C(=O)NCc2ccccc2)N(Cc2cccs2)C(=O)c2ccc3c(c2)OCCO3)cc1 (configuration not stated)	20	-11	56*	0	-0.67
CC(NC(=O)c1ccc(-c2ccccc2)cc1)C(c1ccccc1)N1CCOCC1 (configuration not stated)	x	x	4	0	x
O=C(CN1CCOCC1)N1c2ccccc2Sc2ccc(Cl)cc21	x	x	-3	x	x
Cc1ccc(N=Cc2cc3c(cc2[N+](=O)[O-])OCO3)cc1[N+](=O)[O-]	-2	x	-2	0	x
CC(=O)c1ccc(OCCCCCCCOc2ccc(C(C)=O)cc2)cc1	-2	10	-13	0	x
NS(=O)(=O)c1ccc(NC(=S)NC2CCCC2)cc1	-2	81*	4	0	1.1
O=S(=O)(c1ccc2ccccc2c1)N1CCOCC1	-1	22	1	0	x
O=C(CN1CC(=O)Oc2ccccc21)OCC(=O)c1cccc(Br)c1	5	-7	60*	0	-0.53
CCOC(=O)C1(Cc2cccc(Cl)c2)CCCN(C(=O)c2ccoc2C)C1 (configuration not stated)	-17	61*	0	0	x
CCOC(=O)[C@@H]1[C@H]2COc3ccccc3[C@H]2N2C(=O)N(c3ccccc3)C(=O)[C@]12C	0	-2	-1	0	x
Cc1ccc(Nc2c(-c3ccccn3)nc3cccc(C)n23)cc1	u	-3	-2	0	0.033
O=C(CSc1ccc(-c2ccccn2)nn1)N1CCCc2ccccc21	-4	44	52*	0	-3.1
COc1ccc(-c2ccc3c(N)c(C(=O)NC(C)C)sc3n2)cc1OC	2	2	20	0	0.23
O=C(Nc1nnc(-c2ccc(Cl)cc2)o1)C1=COCCO1	42	2	4	0	9.4*
CCc1ccc(-c2nc(CN3CCC(C(=O)NCc4ccccc4OC)CC3)c(C)o2)cc1	-27	77*	-2	0	-0.51
Cc1cc(Cl)ccc1OCCCC(=O)N1CCN(S(=O)(=O)c2ccccc2)CC1	17	x	-10	0	x
CCCCCCn1nc(C(=O)N(CCCC)c2c(N)n(CCC)c(=O)[nH]c2=O)c2ccccc2c1=O	x	x	1	0	x
CCCCC1(C)OC(=O)C(=Cc2ccc(-c3ccc(Cl)c(C(=O)O)c3)o2)C(=O)O1 (configuration not stated)	6	86*	0	0	x
O=C1Oc2ccccc2C(=O)/C1=C\N1CCN(c2ccccc2)CC1	-3	11	3	0	-1.1
CCC(C)(C)c1ccc(OCCCC[n+]2cccc(C)c2C)c(C(C)(C)CC)c1	109*	-6	-15	0	x
O=C(Nc1cc2c(oc1=O)CCCC2=O)c1cccc(Cl)c1	1	65*	-2	0	0.7
O=C(CSc1nc2ccccc2c(=O)[nH]1)N1CCCCC1	-8	-9	71*	0	0.3
CN1C(=O)S/C(=C/c2ccccc2OCc2ccc(C(=O)O)cc2)C1=O	4	32	5	0	-4.3*
O=C(O)C(=Cc1ccccc1[N+](=O)[O-])c1ccc2c(c1)OCO2	x	x	-3	x	x
CSc1ccc(S(=O)(=O)Nc2c(C)n(C)n(-c3ccccc3)c2=O)cc1	-3	14	-1	0	x
